Vif-A3F inh – Vif-A3F binding inhibition | 390,000 compounds, 0.2% hits | Potency, µM (top dose mostly 46.1 µM), for the others: top-dose activity, negative = active | HeLa A3F-eYFP + Vif (tagged APOBEC3F with the HIV-1 protein that degrades it), YFP fluorescence increase; further: potency means the concentration at half of the fitted maximal effect; % of control where 0% means no effect; nearly all actives have a fitted effect of over 65% in size
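HeLa cells stably expressing Vif plus C-terminally eYFP-tagged A3F were seeded, incubated overnight at 37 deg C, dosed with compound, incubated overnight again at 37 deg C. Yellow fluorescence (Ex 488/Em 500-530) reported blocked Vif-mediated A3F-eYFP degradation.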
MCF10A rereplic – induces DNA re-replication in MCF 10a normal breast cells; Potency, µM (top dose mostly 46.1 µM), for inactives: top-dose activity, positive = re-replication, actives largely listed as activators; 350,000 compounds, 2.9% hits; MCF 10A DNA re-replication, Hoechst nuclear intensity, 48 h; further: potency means the concentration at half of the fitted maximal effect; % of control where 0% means no effect; nearly all actives have a fitted effect of over 50% in size
IL1B secr inh – inhibitors of inflammasome signaling (IL-1 beta secretion); THP-1 LPS/ATP IL-1B secretion, AlphaLISA, 16 h; hits give low values; AID 743279; activity change, % at 57.5 µM; 360,000 compounds, 4.7% hits; in the data active means activity change below about -50%; inconclusive means mostly about -30% to -49%; further: on the % scale 0 is the no-effect control and ±100 the full control effect
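THP-1 cells pretreated 1 hr with compounds (up to 57.5 uM final), then stimulated with LPS (250 ng/mL final) plus ATP (1.25 mM final); secreted IL-1B measured by AlphaLISA after 16 hr, decreased signal indicating inhibition.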
Giardia kill – Giardia lamblia killing; Giardia lamblia trophozoite viability; activity change, % at 7.66 µM, hits read low; 340,000 compounds, 0.15% hits; AID 540267; in the data active means activity change below about -80%; inconclusive means between about -30% and that limit;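 further: parasites exposed to compound for two days anaerobically before the ATP read; on the % scale 0 is the no-effect control and ±100 the full control effect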
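Anaerobic 48 hrs incubation at 37 deg C of 100 trophozoites/well with test compounds; ATPLite 1-Step luminescence, 15-30 min RT, reports cellular ATP as viability.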
SW480 rereplic – DNA re-replication induction in SW480 cells | SW480 DNA re-replication, Hoechst DNA content imaging, 48 h | Potency, µM (titrated, usually from 46.1 µM), for inactives: at the top dose re-replication activation, most hits filed as activators | 340,000 compounds, 1.8% hits | AID 624297; further: potency means the concentration at half of the fitted maximal effect; % of control where 0% means no effect; nearly all actives have a fitted effect of over 55% in size
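Cells (250 per well) received 23 nL compound or DMSO by pin tool and were kept 48 hr at 37 C, 5% CO2. Nuclei were then stained with Hoechst for 40 min and scanned for DNA content.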
Vif-APOBEC3G blk – blocks the Vif interaction with human APOBEC3G | Q9HC16 | HeLa A3G-eYFP + Vif (tagged APOBEC3G with the HIV-1 protein that degrades it), YFP fluorescence, overnight | Potency, µM (highest dose often 46.1 µM), for the others: at the top dose activity, negative = active, hits mostly inhibitors | 410,000 compounds, 0.076% hits; further: potency means the concentration at half of the fitted maximal effect; on the % scale 0 is the no-effect control and ±100 the full control effect; nearly all actives have a fitted effect of over 60% in size
Target sequence (Q9HC16 whole entry, looked up): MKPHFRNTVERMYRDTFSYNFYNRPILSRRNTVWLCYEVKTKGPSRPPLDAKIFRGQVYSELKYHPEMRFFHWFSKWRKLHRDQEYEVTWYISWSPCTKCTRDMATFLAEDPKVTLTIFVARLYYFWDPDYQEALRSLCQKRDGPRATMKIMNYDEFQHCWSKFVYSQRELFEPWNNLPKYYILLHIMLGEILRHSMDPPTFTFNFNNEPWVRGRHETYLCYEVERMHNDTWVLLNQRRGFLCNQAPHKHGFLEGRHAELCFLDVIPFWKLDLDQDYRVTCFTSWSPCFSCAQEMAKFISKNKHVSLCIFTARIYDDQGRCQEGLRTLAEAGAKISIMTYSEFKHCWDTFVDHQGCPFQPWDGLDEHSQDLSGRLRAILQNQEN
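HeLa cells stably expressing Vif and C-terminally eYFP-tagged A3G, seeded overnight at 37 deg C, then exposed to compound by pintool overnight at 37 deg C. Rise in yellow fluorescence (Ex 488/Em 500-530, Acumen) marks blocked Vif-driven A3G degradation.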
Numbers without * were called inactive; ? = inconclusive; . = no result given. This is a sample that favours compounds with a hit; in the whole collection about 6.9% have one here. Unless noted, the call rests on the fitted dose curve; in most records, active means well fitted curve in the direction sought with a large enough effect; inconclusive means small, poorly fitted or top-dose-only effect, or another doubt; inactive means no such curve, though single readings can be large; an effect the other way counts as inactive or inconclusive.

SMILES	Vif-A3F inh	MCF10A rereplic	IL1B secr inh	Giardia kill	SW480 rereplic	Vif-APOBEC3G blk
CCn1c(C)c(C)c2cc(C(=O)NCC(C)c3ccccc3)ccc21 (centres undefined)	-5%	.	.	.	.	7%
Cc1cc(C)n(-c2nc(NC(C)(C)C)nc(NC(C)(C)C)n2)n1	-6%	-5%	14	-6	0%	0%
CC(C)Cc1ccc(C(C)CC2=CCC(CN(C)C)C2=O)cc1 (centres undefined)	4%	6.5µM*	0	-15	?	?
COc1ccc(C2C3=C(CC(C)(C)CC3=O)Oc3ncn(Cc4ccco4)c(=N)c32)cc1 (centres undefined)	-5%	?	-60*	3	-4%	-1%
CSc1nnc2[nH]c(=O)cc(C)n12	-3%	.	.	.	.	3%
CNc1ccc(Br)cc(C(=O)/C=C/c2ccc(OC)cc2)c1=O	?	?	?	-5	-6%	-19%
Cc1ccc2nc(-c3ccc(-c4cccc(Cl)c4)cc3)c(NCc3ccccc3)n2c1	-3%	?	8	1	0.33µM*	-3%
Cc1cccc(NC(=O)c2cccc(N3CCCS3(=O)=O)c2)c1	-2%	.	.	.	.	-3%
Cn1c(Oc2ccc(F)cc2)c(C=O)c2ccccc21	-6%	14%	-92*	-9	11%	0%
CCN(CC)Cc1cc(Oc2ccc(O)c(CN(CC)CC)c2)ccc1O	.	.	-72*	.	.	3%
C=C1CCN(C(Cc2ccccc2)C(=O)Nc2ccc(OC)cc2)S(=O)(=O)c2ccccc21 (centres undefined)	.	.	.	-3	.	-5%
CCc1ccc(-c2nc3c(=O)n(C)c(=O)nc-3n(CC)n2)cc1	.	.	.	-91*	.	-13%
O=C1c2cccc(NCCCNCCO)c2C(=O)c2cccc(NCCCNCCO)c21	0%	-6%	-103*	16	2%	11%
C/C(=N\NC(=O)c1ccccc1O)c1c(O)cc(C)oc1=O	1%	?	69	13	5.8µM*	-8%
CCc1nnc2n1N(C(C)=O)C(c1ccc(C(C)(C)C)cc1)=C(C(C)=O)S2	-2%	.	.	.	.	6%
CCc1ccccc1NC(=S)NCC1CCN(c2ccc(OC)cc2)C1 (centres undefined)	?	?	-7	-12	-8%	1%
CNc1nc(OC)nc(N(C#N)CN2C(=O)c3ccccc3S2(=O)=O)n1	-14%	?	-82*	-2	?	-6%
Cc1ccc2nc(NCc3ccccc3)[nH]c2c1	-25%	?	-73*	6	5.2µM*	?
CCOC(=O)C1CCN(C(=O)COc2ccc(Br)cc2Br)CC1	3%	5%	-66*	36	3%	-5%
CCc1ccc(CNC(=O)C2CCCN(c3nnc(C)c4c(C)n(-c5ccccc5)nc34)C2)cc1 (centres undefined)	12%	7%	-71*	0	-4%	-4%
CCCCn1c(NC(=O)c2ccccc2Cl)c(C#N)c2nc3ccccc3nc21	?	2.6µM*	-98*	12	16µM*	?
CC1(C)CC(=O)C2=C(C1)Oc1ncn(CCO)c(=N)c1C2c1ccccc1 (centres undefined)	-3%	2%	-8	5	-6%	2%
Cc1ccc(NC(=S)N2CCSC2c2cccs2)cc1 (centres undefined)	12%	1%	-82*	16	?	-3%
O=C(CCl)N(C/C=C/c1ccccc1)c1ccc2c(c1)OCCO2	-16%	?	-115*	16	?	-27%
O=C(Nc1ccc(Cl)c([N+](=O)[O-])c1)c1ccc(NCCCN2CCOCC2)c([N+](=O)[O-])c1	-27%	?	0	?	2.9µM*	2%
CC(C)OCCCn1c(=NC(=O)c2cccs2)c(C#N)cc2c(=O)n3ccccc3nc21	-8%	12µM*	16	-13	21µM*	-1%
